In article PMC7862700, “An all-to-all approach to the identification of sequence-specific readers for epigenetic DNA modifications on cytosine” one finds binding signal data, which are given here for 1 sequence.

Holding throughout (experiment): DAPPL (digital affinity profiling via proximity ligation, sequencing); 10 mM Tris-HCl pH 7.5, 50 mM NaCl, 1 mM DTT, 4% glycerol, room temperature, 30 min; GST-TFs on glutathione beads, 16-mer random dsDNA library, 0.1% formaldehyde crosslink after washing; high values mean tight binding
For one test, the target named is T1, FEV (Homo sapiens, UniProt Q99581 1-238).
T1 sequence: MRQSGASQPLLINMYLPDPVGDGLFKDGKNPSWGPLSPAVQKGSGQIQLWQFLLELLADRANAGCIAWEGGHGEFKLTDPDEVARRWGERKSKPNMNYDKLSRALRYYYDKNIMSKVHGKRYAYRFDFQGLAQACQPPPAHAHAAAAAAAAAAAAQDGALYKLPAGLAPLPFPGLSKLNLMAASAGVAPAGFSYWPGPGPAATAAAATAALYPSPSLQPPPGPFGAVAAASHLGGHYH
The settings on record: protein: recombinant; tags: N-terminal GST; dsDNA, one strand shown. The method in brief: (§1)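 Human transcription factors carrying a GST fusion were produced in yeast, bound to glutathione beads, tagged with DNA barcodes and pooled together with a tag-only sample. Each pool was held with 200 nmole of a random double-stranded 16-mer DNA library in Tris/NaCl/DTT/glycerol buffer for 30 min at room temperature, then washed, crosslinked in 0.1% formaldehyde, proximity-ligated with BsaI/T4 ligase (1 h, 37 °C), PCR-amplified and sequenced on an Illumina NextSeq500. Binding signal is the read frequency of each hexamer for a given factor divided by its frequency in the tag-only sample.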

Another test deals with ETV5 (Homo sapiens, UniProt P41161 1-510). To be noted: protein: recombinant; tags: N-terminal GST; dsDNA, one strand shown. A digest of the protocol: as §1
Chain of ETV5 (P41161 whole entry): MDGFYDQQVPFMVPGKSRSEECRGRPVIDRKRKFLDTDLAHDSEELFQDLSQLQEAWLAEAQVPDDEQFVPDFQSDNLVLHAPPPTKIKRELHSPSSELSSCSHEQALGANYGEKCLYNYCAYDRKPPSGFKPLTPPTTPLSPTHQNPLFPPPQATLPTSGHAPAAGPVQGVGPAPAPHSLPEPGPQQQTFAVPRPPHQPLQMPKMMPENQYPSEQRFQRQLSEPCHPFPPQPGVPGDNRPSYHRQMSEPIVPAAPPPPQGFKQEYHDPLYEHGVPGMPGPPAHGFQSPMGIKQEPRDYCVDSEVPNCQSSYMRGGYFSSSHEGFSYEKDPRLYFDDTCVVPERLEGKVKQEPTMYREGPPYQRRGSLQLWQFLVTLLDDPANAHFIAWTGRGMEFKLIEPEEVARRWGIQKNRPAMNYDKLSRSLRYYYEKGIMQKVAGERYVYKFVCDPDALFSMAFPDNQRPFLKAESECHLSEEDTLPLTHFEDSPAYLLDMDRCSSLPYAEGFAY
A further test has as its target HSF1 (Homo sapiens, UniProt Q00613 1-529). The settings on record: protein: recombinant; tags: N-terminal GST; chain copies: 3; dsDNA, one strand shown. The method in brief: as §1
The target of a further test is T2, SPIC (Homo sapiens, UniProt Q8N5J4 1-248).
T2 sequence: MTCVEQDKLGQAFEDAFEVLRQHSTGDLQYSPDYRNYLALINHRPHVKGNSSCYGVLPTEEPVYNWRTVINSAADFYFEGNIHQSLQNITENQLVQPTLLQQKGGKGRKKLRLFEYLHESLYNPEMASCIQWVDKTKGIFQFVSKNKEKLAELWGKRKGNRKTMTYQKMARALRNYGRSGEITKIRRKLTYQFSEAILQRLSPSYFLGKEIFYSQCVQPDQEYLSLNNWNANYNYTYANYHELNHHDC
To be noted: protein: recombinant; tags: N-terminal GST; dsDNA, one strand shown. A digest of the protocol: as §1

In the next test the target is ELF4 (Homo sapiens, UniProt Q99607 1-663). The settings on record: protein: recombinant; tags: N-terminal GST; dsDNA, one strand shown. A digest of the protocol:
as §1

In another test the target is T3, ELK4 (Homo sapiens, UniProt P28324-2 1-405).
T3 sequence: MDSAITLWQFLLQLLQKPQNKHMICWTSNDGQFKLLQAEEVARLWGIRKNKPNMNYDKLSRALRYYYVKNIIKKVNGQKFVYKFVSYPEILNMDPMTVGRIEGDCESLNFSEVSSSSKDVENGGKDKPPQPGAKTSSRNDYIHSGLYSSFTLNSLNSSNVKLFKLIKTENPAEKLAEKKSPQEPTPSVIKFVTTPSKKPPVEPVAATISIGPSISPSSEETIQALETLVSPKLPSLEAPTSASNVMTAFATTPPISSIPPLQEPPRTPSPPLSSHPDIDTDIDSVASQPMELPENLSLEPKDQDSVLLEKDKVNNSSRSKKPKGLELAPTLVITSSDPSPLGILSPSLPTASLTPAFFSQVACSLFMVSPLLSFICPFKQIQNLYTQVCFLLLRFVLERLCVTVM
The settings on record: protein: recombinant; tags: N-terminal GST; dsDNA, one strand shown. A digest of the protocol:
as §1

A further test deals with T4, ETV2 (Homo sapiens, UniProt O00321 1-342).
T4 sequence: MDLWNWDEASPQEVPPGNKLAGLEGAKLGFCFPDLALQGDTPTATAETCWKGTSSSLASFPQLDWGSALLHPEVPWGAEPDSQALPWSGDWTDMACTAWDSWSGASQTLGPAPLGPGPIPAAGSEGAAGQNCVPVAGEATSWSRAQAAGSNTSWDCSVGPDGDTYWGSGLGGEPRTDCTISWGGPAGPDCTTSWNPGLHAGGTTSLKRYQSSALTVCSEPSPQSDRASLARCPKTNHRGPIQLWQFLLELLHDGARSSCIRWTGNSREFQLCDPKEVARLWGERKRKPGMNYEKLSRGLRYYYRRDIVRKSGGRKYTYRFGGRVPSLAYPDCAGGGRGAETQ
The settings on record: protein: recombinant; tags: N-terminal GST; dsDNA, one strand shown. The method in brief: as §1

Another test has as its target T5, ELF3 (Homo sapiens, UniProt P78545 1-371).
T5 sequence: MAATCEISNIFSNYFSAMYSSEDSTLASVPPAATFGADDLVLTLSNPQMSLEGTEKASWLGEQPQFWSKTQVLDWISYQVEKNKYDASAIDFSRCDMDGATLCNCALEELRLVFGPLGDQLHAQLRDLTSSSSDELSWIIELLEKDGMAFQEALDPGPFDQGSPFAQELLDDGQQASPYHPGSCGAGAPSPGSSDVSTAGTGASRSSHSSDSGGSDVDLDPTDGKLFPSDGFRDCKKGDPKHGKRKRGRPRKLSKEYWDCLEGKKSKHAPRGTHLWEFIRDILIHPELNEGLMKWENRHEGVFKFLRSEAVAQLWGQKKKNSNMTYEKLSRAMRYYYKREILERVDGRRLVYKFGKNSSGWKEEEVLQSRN
The settings on record: protein: recombinant; tags: N-terminal GST; dsDNA, one strand shown. The method in brief:
as §1

In another test the target is CRX (Homo sapiens, UniProt O43186 1-299). To be noted: protein: recombinant; tags: N-terminal GST; dsDNA, one strand shown. A digest of the protocol: as §1
Chain of CRX (O43186 whole entry): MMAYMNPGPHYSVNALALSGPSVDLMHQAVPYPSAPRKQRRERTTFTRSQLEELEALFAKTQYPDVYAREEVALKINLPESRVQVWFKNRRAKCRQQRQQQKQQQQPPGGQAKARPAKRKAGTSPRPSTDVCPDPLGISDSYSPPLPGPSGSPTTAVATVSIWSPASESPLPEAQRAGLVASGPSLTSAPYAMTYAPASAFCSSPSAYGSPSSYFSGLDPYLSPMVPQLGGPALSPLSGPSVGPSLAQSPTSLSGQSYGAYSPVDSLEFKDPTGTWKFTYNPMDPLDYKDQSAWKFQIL
The target of the next test is ETV1 (Homo sapiens, UniProt P50549 1-477). To be noted: protein: recombinant; tags: N-terminal GST; dsDNA, one strand shown. The method in brief:
as §1

The next test deals with T6, ERF (Homo sapiens, UniProt P50548 1-548).
T6 sequence: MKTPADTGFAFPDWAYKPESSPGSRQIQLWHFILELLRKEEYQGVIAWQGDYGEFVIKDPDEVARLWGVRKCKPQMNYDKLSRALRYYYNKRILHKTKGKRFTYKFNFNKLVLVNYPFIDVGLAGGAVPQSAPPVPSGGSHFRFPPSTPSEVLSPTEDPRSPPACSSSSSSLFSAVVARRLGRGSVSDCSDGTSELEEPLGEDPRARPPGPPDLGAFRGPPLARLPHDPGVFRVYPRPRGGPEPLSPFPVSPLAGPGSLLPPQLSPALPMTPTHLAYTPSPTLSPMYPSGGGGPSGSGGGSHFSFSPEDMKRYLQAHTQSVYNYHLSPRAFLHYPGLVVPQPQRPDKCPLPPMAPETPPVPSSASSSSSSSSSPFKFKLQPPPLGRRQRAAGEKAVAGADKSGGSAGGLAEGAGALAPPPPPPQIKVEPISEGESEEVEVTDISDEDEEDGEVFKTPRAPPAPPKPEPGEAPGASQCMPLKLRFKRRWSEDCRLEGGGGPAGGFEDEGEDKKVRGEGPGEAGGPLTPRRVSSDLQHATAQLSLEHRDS
The settings on record: protein: recombinant; tags: N-terminal GST; dsDNA, one strand shown. The method in brief: as §1

A further test deals with T7, ETV3L (Homo sapiens, UniProt Q6ZN32 1-361).
T7 sequence: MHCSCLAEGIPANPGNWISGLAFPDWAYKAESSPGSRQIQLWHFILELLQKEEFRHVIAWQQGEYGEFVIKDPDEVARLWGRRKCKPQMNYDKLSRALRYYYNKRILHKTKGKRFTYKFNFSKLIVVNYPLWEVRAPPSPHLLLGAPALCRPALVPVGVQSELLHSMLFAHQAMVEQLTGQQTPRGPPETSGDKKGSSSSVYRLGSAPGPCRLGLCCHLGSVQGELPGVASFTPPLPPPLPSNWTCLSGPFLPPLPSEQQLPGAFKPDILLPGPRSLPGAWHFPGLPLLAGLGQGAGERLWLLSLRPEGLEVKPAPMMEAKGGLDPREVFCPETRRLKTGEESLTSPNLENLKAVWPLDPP
The settings on record: protein: recombinant; tags: N-terminal GST; dsDNA, one strand shown. The method in brief: as §1

For a further test, the target named is T8, ETS2 (Homo sapiens, UniProt P15036 1-469).
T8 sequence: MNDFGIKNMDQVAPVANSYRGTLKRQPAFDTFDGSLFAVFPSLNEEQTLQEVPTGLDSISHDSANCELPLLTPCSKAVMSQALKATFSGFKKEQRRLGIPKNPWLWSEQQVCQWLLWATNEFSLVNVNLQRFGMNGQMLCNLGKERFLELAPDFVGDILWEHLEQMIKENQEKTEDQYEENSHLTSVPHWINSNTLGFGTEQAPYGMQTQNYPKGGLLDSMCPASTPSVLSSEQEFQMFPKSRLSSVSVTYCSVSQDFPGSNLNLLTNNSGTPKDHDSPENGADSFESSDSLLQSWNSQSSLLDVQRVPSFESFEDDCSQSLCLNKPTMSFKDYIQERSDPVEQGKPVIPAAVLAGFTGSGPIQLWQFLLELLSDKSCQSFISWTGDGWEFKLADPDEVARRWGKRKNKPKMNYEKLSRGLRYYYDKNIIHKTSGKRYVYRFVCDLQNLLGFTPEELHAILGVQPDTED
To be noted: protein: recombinant; tags: N-terminal GST; dsDNA, one strand shown. The method in brief: as §1

Another test concerns the target T9, SPDEF (Homo sapiens, UniProt O95238 1-335).
T9 sequence: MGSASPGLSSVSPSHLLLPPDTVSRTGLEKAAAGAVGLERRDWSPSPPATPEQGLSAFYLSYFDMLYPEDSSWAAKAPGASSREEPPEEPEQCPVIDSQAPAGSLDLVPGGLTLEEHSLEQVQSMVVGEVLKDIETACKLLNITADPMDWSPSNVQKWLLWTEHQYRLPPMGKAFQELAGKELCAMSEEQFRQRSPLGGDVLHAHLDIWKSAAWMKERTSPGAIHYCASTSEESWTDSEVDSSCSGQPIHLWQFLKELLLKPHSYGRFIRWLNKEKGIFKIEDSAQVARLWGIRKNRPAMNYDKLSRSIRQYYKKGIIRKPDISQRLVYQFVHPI
The settings on record: protein: recombinant; tags: N-terminal GST; dsDNA, one strand shown. A digest of the protocol: as §1

A further test concerns the target T10, ETV7 (Homo sapiens, UniProt Q9Y603 1-341).
T10 sequence: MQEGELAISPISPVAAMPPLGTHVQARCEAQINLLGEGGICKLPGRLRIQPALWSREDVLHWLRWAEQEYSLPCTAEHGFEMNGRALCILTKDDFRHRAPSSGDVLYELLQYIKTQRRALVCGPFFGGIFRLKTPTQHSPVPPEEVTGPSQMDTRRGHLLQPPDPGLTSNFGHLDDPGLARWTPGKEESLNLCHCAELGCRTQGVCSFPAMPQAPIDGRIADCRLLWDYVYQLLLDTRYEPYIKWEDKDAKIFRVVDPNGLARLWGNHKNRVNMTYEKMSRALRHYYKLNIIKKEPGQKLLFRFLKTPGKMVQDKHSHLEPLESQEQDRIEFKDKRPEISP
To be noted: protein: recombinant; tags: N-terminal GST; dsDNA, one strand shown. A digest of the protocol:
as §1

A further test addresses T11, ELF5 (Homo sapiens, UniProt Q9UKW6-2 1-255).
T11 sequence: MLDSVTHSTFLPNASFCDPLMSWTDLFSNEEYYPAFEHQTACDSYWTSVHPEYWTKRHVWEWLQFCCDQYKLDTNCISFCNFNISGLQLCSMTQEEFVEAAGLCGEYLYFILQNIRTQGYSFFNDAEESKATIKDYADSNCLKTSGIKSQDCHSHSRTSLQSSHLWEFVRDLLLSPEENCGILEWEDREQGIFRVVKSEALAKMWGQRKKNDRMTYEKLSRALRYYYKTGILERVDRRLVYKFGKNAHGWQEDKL
To be noted: protein: recombinant; tags: N-terminal GST; dsDNA, one strand shown. The method in brief:
as §1

The next test deals with T12, ETV3 (Homo sapiens, UniProt P41162-2 1-143).
T12 sequence: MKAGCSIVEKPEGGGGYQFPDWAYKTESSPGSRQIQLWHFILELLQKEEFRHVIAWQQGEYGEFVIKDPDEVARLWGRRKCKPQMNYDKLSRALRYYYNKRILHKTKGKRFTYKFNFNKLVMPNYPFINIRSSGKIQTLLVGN
To be noted: protein: recombinant; tags: N-terminal GST; dsDNA, one strand shown. The method in brief:
as §1

Another test concerns the target ETV6 (Homo sapiens, UniProt P41212 1-452). To be noted: protein: recombinant; tags: N-terminal GST; dsDNA, one strand shown. The method in brief: as §1

Chain of ELF4 (Q99607 whole entry): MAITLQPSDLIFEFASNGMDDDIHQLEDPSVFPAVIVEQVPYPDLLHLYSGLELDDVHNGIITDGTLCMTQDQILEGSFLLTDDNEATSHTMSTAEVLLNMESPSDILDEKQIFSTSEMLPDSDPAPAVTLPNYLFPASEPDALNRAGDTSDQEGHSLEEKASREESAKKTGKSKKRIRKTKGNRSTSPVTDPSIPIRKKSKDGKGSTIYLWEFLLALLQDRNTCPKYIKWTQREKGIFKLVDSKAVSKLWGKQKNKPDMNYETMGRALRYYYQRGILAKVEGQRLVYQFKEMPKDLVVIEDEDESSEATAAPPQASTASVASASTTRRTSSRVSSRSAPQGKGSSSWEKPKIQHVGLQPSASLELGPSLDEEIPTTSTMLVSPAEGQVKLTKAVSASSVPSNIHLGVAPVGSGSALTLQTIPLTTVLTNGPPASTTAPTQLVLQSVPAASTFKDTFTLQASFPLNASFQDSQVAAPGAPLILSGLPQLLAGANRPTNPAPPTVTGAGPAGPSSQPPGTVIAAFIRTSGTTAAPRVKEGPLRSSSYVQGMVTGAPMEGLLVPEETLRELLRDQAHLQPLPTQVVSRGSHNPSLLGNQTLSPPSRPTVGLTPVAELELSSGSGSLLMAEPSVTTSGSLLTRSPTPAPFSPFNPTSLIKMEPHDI
Chain of ETV6 (P41212 whole entry): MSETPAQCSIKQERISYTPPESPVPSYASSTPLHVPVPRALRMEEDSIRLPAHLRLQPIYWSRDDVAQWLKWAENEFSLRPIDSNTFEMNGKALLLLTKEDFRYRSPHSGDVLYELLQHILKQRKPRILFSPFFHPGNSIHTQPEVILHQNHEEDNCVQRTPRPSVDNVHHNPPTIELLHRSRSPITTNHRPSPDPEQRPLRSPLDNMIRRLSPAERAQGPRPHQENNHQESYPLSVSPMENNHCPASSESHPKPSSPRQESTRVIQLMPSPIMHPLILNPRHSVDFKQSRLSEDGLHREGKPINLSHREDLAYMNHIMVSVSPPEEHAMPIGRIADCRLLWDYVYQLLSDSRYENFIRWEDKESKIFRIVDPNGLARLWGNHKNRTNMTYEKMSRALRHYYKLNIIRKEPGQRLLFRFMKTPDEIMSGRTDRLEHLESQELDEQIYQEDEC
Chain of HSF1 (Q00613 whole entry): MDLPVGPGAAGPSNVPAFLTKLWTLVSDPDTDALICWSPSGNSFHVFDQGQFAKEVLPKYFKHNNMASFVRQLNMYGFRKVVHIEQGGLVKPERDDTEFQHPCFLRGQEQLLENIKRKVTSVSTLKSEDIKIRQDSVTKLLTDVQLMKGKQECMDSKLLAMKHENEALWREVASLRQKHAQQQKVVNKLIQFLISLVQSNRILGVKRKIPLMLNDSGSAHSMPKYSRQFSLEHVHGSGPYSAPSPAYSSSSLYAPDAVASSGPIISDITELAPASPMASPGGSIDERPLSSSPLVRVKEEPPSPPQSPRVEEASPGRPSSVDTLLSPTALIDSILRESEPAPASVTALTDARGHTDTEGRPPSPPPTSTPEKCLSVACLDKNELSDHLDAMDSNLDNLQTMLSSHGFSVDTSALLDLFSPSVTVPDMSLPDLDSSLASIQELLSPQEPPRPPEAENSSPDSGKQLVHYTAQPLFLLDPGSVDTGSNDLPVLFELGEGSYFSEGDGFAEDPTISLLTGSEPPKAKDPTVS
Chain of ETV1 (P50549 whole entry): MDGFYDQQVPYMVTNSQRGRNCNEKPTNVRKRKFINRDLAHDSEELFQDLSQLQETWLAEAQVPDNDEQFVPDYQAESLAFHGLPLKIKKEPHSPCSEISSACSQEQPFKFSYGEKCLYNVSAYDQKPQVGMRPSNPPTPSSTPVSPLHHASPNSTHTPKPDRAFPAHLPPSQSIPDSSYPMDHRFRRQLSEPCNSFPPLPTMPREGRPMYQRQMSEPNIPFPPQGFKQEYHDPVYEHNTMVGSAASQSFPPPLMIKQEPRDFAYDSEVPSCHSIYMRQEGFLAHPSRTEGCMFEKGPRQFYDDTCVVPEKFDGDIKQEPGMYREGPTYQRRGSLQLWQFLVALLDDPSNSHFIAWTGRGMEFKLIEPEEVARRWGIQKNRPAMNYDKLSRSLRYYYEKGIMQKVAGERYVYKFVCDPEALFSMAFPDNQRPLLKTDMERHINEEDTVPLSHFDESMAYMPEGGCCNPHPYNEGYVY

Consider AACCAA, for which the binding signal with FEV was 1.19 fold enrichment (6-mer frequency, TF over GST control); with ETV5, 1.21 fold enrichment (6-mer frequency, TF over GST control); with HSF1 it was 1.08 fold enrichment (6-mer frequency, TF over GST control); with SPIC, 1.1 fold enrichment (6-mer frequency, TF over GST control); with ELF4, 1.33 fold enrichment (6-mer frequency, TF over GST control); with ELK4, 1.05 fold enrichment (6-mer frequency, TF over GST control). Besides, the binding signal in the test with ETV2 is 1.21 fold enrichment (6-mer frequency, TF over GST control); with ELF3, 1.32 fold enrichment (6-mer frequency, TF over GST control); with CRX, 1.09 fold enrichment (6-mer frequency, TF over GST control); with ETV1, 1.2 fold enrichment (6-mer frequency, TF over GST control); with ERF, 1.25 fold enrichment (6-mer frequency, TF over GST control); with ETV3L, 1.15 fold enrichment (6-mer frequency, TF over GST control). Moreover, the binding signal with ETS2 is 1.23 fold enrichment (6-mer frequency, TF over GST control); with SPDEF, 1.21 fold enrichment (6-mer frequency, TF over GST control); in the test with ETV7, 1.2 fold enrichment (6-mer frequency, TF over GST control); with ELF5 it was 1.16 fold enrichment (6-mer frequency, TF over GST control); with ETV3, 1.18 fold enrichment (6-mer frequency, TF over GST control); with ETV6, 1.29 fold enrichment (6-mer frequency, TF over GST control).
